# From PubChem BioAssay AID1159580 (chemical genetic matrix, 2015)
# Where “and” joins values, the source holds several entries; their conditions need not be identical. Equal values may be shown once. Screen size: about 5,500 compounds; about 2,000 (36%) were called active. Inconclusive results (about 18%) are left out. The list shows a part of the results. Values without a mark were called inactive. Rule as the data show it: active = normalized growth mostly below about 0.91 (no sharp cut-off); inconclusive = no clear call, values can overlap the other calls; inactive = mostly above about 0.92.
# Experiment: chemical genetic growth profiling, strain panel (AID 1159580);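 also: tested at 20 µM; growth read once vehicle control cultures reached saturation at 30 °C; 1 = growth at the plate median or of vehicle wells; lower values mean less growth of the strain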
# Settings: S. cerevisiae deletion strains, growth OD
compound,measurement,setting,value
COc1ccc2c(c1)OCC(Cc1ccc(OC)c(OC)c1)C2=O (stereo unspecified),normalized growth,"locus YAL013W, strain DEP1, hits give low values",0.979
same,normalized growth,"locus YAL021C, strain ccr4, hits give low values",0.982
same,normalized growth,"locus YAL026C, strain drs2, hits give low values",0.928
same,normalized growth,"locus YAL030W, strain snc1, hits give low values",0.972
same,normalized growth,"locus YBL061C, strain skt5, hits give low values",0.959
same,normalized growth,"locus YBR009C, strain hhf1, hits give low values",0.941
same,normalized growth,"locus YBR021W, strain FUR4, hits give low values",0.905
same,normalized growth,"locus YBR023C, strain chs3, hits give low values",0.958
same,normalized growth,"locus YBR171W, strain sec66, hits give low values",0.96
same,normalized growth,"locus YBR229C, strain ROT2, hits give low values",0.993
same,normalized growth,"locus YBR231C, strain swc5, hits give low values",0.924
same,normalized growth,"locus YBR279W, strain paf1, hits give low values",0.973
same,normalized growth,"locus YCL011C, strain gbp2, hits give low values",0.96
same,normalized growth,"locus YCL016C, strain dcc1, hits give low values",0.969
same,normalized growth,"locus YCL029C, strain bik1, hits give low values",0.988
same,normalized growth,"locus YCL061C, strain MRC1, hits give low values",0.923
same,normalized growth,"locus YCL069W, strain vba3, hits give low values",0.967
same,normalized growth,"locus YCR088W, strain abp1, hits give low values",0.987
same,normalized growth,"locus YDL005C, strain med2, hits give low values",0.987
same,normalized growth,"locus YDL035C, strain GPR1, hits give low values",0.954
same,normalized growth,"locus YDL040C, strain nat1, hits give low values",0.982
same,normalized growth,"locus YDL074C, strain BRE1, hits give low values",0.928
same,normalized growth,"locus YDL101C, strain DUN1, hits give low values",0.982
same,normalized growth,"locus YDL185W, strain tfp1, hits give low values",0.999
same,normalized growth,"locus YDL192W, strain arf1, hits give low values",0.986
same,normalized growth,"locus YDR001C, strain nth1, hits give low values",0.973
same,normalized growth,"locus YDR069C, strain doa4, hits give low values",0.964
same,normalized growth,"locus YDR101C, strain arx1, hits give low values",0.974
same,normalized growth,"locus YDR137W, strain rgp1, hits give low values",0.933
same,normalized growth,"locus YDR159W, strain sac3, hits give low values",0.873
same,normalized growth,"locus YDR162C, strain NBP2, hits give low values",0.89
same,normalized growth,"locus YDR195W, strain ref2",1.06
same,normalized growth,"locus YDR297W, strain sur2, hits give low values",0.949
same,normalized growth,"locus YDR318W, strain mcm21, hits give low values",0.978
same,normalized growth,"locus YDR334W, strain swr1, hits give low values",0.98
same,normalized growth,"locus YDR335W, strain msn5, hits give low values",0.986
same,normalized growth,"locus YDR388W, hits give low values",1.01
same,normalized growth,"locus YDR392W, strain spt3, hits give low values",0.544 (active)
same,normalized growth,"locus YDR502C, strain sam2, hits give low values",0.973
same,normalized growth,"locus YEL003W, strain gim4, hits give low values",0.947
same,normalized growth,"locus YEL037C, strain rad23, hits give low values",0.986
same,normalized growth,"locus YEL061C, strain CIN8 (second series), hits give low values",0.985
same,normalized growth,"locus YEL061C, strain CIN8, hits give low values",0.987
same,normalized growth,"locus YER015W, strain faa2, hits give low values",0.968
same,normalized growth,"locus YER016W, strain bim1, hits give low values",0.976
same,normalized growth,"locus YER110C, hits give low values",0.988
same,normalized growth,"locus YER111C, strain swi4, hits give low values",0.982
same,normalized growth,"locus YER155C, strain BEM2 (second series), hits give low values",0.802 (active)
same,normalized growth,"locus YER155C, strain BEM2, hits give low values",0.999
same,normalized growth,"locus YER167W, strain BCK2, hits give low values",0.997
same,normalized growth,"locus YFR010W, strain ubp6, hits give low values",0.97
same,normalized growth,"locus YGL078C, strain dbp3, hits give low values",0.998
same,normalized growth,"locus YGL086W, strain mad1, hits give low values",0.965
same,normalized growth,"locus YGL167C, strain pmr1, hits give low values",0.964
same,normalized growth,"locus YGL173C, strain kem1, hits give low values",0.963
same,normalized growth,"locus YGL227W, strain vid30, hits give low values",0.974
same,normalized growth,"locus YGL240W, strain doc1, hits give low values",0.898
same,normalized growth,"locus YGL248W, strain PDE1, hits give low values",0.954
same,normalized growth,"locus YGL253W, strain hxk2, hits give low values",0.879 (active)
same,normalized growth,"locus YGR078C, strain PAC10, hits give low values",0.905
same,normalized growth,"locus YGR135W, strain pre9, hits give low values",0.993
same,normalized growth,"locus YGR252W, strain gcn5, hits give low values",0.834
same,normalized growth,"locus YHR013C, strain ard1, hits give low values",0.907
same,normalized growth,"locus YHR027C, strain rpn1, hits give low values",0.967
same,normalized growth,"locus YHR030C, strain SLT2, hits give low values",0.989 and 0.988
same,normalized growth,"locus YHR079C, strain IRE1 (second series), hits give low values",1
same,normalized growth,"locus YHR079C, strain IRE1, hits give low values",1.01
same,normalized growth,"locus YHR094C, strain hxt1, hits give low values",1.01
same,normalized growth,"locus YHR129C, strain ARP1, hits give low values",0.976
same,normalized growth,"locus YHR142W, strain chs7, hits give low values",0.897
same,normalized growth,"locus YHR200W, strain rpn10, hits give low values",0.992
same,normalized growth,"locus YIL066C, strain RNR3, hits give low values",0.915
same,normalized growth,"locus YIL073C, strain SPO22, hits give low values",0.925
same,normalized growth,"locus YIL125W, strain kgd1, hits give low values",0.991
same,normalized growth,"locus YIR030C, strain dcg1, hits give low values",0.99
same,normalized growth,"locus YJL092W, strain hpr5, hits give low values",0.981
same,normalized growth,"locus YJL095W, strain BCK1 (second series), hits give low values",0.979
same,normalized growth,"locus YJL095W, strain BCK1, hits give low values",0.887 and 1.01
same,normalized growth,"locus YJL115W, strain asf1, hits give low values",0.974
same,normalized growth,"locus YJL129C, strain trk1, hits give low values",0.892
same,normalized growth,"locus YJL134W, strain LCB3, hits give low values",0.994
same,normalized growth,"locus YJL154C, strain vps35, hits give low values",0.98
same,normalized growth,"locus YJL164C, strain tpk1, hits give low values",0.96
same,normalized growth,"locus YJL166W, strain qcr8, hits give low values",0.909
same,normalized growth,"locus YJL168C, strain set2, hits give low values",0.994
same,normalized growth,"locus YJL187C, strain SWE1 (second series), hits give low values",0.965
same,normalized growth,"locus YJR043C, strain POL32, hits give low values",0.97
same,normalized growth,"locus YJR066W, strain TOR1, hits give low values",0.955
same,normalized growth,"locus YJR075W, strain HOC1, hits give low values",0.972
same,normalized growth,"locus YKL009W, strain mrt4, hits give low values",0.984
same,normalized growth,"locus YKL068W, hits give low values",0.982
same,normalized growth,"locus YKL085W, strain MDH1 (second series), hits give low values",0.995
same,normalized growth,"locus YKL085W, strain MDH1, hits give low values",0.995
same,normalized growth,"locus YKL160W, strain elf1, hits give low values",0.955
same,normalized growth,"locus YKR001C, strain vps1, hits give low values",0.998
same,normalized growth,"locus YKR026C, strain gcn3, hits give low values",0.976
same,normalized growth,"locus YKR091W, strain srl3, hits give low values",0.991
same,normalized growth,"locus YLL001W, strain dnm1, hits give low values",0.897 (active)
same,normalized growth,"locus YLL026W, hits give low values",0.963
same,normalized growth,"locus YLL041C, strain sdh2, hits give low values",0.983
same,normalized growth,"locus YLR027C, strain aat2, hits give low values",0.922 (active)
same,normalized growth,"locus YLR039C, strain RIC1, hits give low values",0.958
same,normalized growth,"locus YLR058C, strain SHM2, hits give low values",0.98
same,normalized growth,"locus YLR102C, strain apc9, hits give low values",0.998
same,normalized growth,"locus YLR113W, strain HOG1, hits give low values",0.931
same,normalized growth,"locus YLR221C, strain rsa3, hits give low values",0.922
same,normalized growth,"locus YLR258W, strain gsy2, hits give low values",0.968
same,normalized growth,"locus YLR262C, strain YPT6 (second series), hits give low values",0.88
same,normalized growth,"locus YLR262C, strain YPT6, hits give low values",0.869
same,normalized growth,"locus YLR268W, strain sec22, hits give low values",0.963
same,normalized growth,"locus YLR320W, strain mms22, hits give low values",0.879
same,normalized growth,"locus YLR330W, strain CHS5, hits give low values",0.961
same,normalized growth,"locus YLR342W, strain FKS1 (second series), hits give low values",0.921
same,normalized growth,"locus YLR342W, strain FKS1, hits give low values",0.951
same,normalized growth,"locus YLR357W, strain rsc2, hits give low values",0.945
same,normalized growth,"locus YLR370C, strain arc18, hits give low values",0.972
same,normalized growth,"locus YLR371W, strain rom2, hits give low values",0.985
same,normalized growth,"locus YLR384C, strain iki3, hits give low values",0.976
same,normalized growth,"locus YLR418C, strain cdc73, hits give low values",0.842
same,normalized growth,"locus YML016C, strain PPZ1, hits give low values",0.995
same,normalized growth,"locus YML032C, strain rad52, hits give low values",0.984
same,normalized growth,"locus YML120C, strain ndi1, hits give low values",0.965
same,normalized growth,"locus YML124C, strain tub3, hits give low values",0.986
same,normalized growth,"locus YMR058W, strain fet3, hits give low values",0.938
same,normalized growth,"locus YMR078C, strain ctf18, hits give low values",1
same,normalized growth,"locus YMR125W, strain sto1, hits give low values",0.994
same,normalized growth,"locus YMR129W, hits give low values",0.981
same,normalized growth,"locus YMR205C, strain PFK2, hits give low values",0.896
same,normalized growth,"locus YMR223W, strain ubp8, hits give low values",1
same,normalized growth,"locus YMR231W, strain pep5, hits give low values",0.993
same,normalized growth,"locus YMR307W, strain GAS1, hits give low values",0.83
same,normalized growth,"locus YNL067W, strain RPL9B, hits give low values",0.968
same,normalized growth,"locus YNL071W, strain lat1, hits give low values",0.82 (active)
same,normalized growth,"locus YNL128W, strain TEP1, hits give low values",0.991
same,normalized growth,"locus YNL183C, strain NPR1, hits give low values",0.961
same,normalized growth,"locus YNL209W, strain ssb2, hits give low values",0.987
same,normalized growth,"locus YNL233W, strain BNI4, hits give low values",0.919
same,normalized growth,"locus YNL248C, strain rpa49, hits give low values",0.928
same,normalized growth,"locus YNL250W, strain rad50, hits give low values",0.998
same,normalized growth,"locus YNL271C, strain bni1, hits give low values",0.989
same,normalized growth,"locus YNL298W, strain CLA4, hits give low values",0.98
same,normalized growth,"locus YNL307C, strain MCK1, hits give low values",0.894 (active)
same,normalized growth,"locus YNL322C, strain KRE1 (second series), hits give low values",0.982
same,normalized growth,"locus YNL322C, strain KRE1, hits give low values",0.985
same,normalized growth,"locus YNR049C, strain mso1, hits give low values",0.985
same,normalized growth,"locus YNR052C, strain pop2, hits give low values",0.989
same,normalized growth,"locus YOL006C, strain TOP1, hits give low values",0.784
same,normalized growth,"locus YOL012C, strain htz1",0.731
same,normalized growth,"locus YOL147C, strain pex11, hits give low values",0.98
same,normalized growth,"locus YOR001W, strain rrp6, hits give low values",0.923
same,normalized growth,"locus YOR061W, strain CKA2, hits give low values",0.984
same,normalized growth,"locus YOR069W, strain VPS5, hits give low values",0.993
same,normalized growth,"locus YOR070C, strain gyp1, hits give low values",0.937
same,normalized growth,"locus YOR080W, strain dia2, hits give low values",0.967
same,normalized growth,"locus YOR083W, strain WHI5, hits give low values",0.936
same,normalized growth,"locus YOR106W, strain vam3, hits give low values",0.978
same,normalized growth,"locus YOR136W, strain idh2, hits give low values",0.99
same,normalized growth,"locus YOR144C, strain elg1, hits give low values",0.978
same,normalized growth,"locus YOR184W, strain ser1, hits give low values",0.884
same,normalized growth,"locus YOR231W, strain MKK1, hits give low values",1.02
same,normalized growth,"locus YOR265W, strain rbl2, hits give low values",1
same,normalized growth,"locus YOR270C, strain vph1, hits give low values",0.821
same,normalized growth,"locus YOR290C, strain snf2, hits give low values",0.935
same,normalized growth,"locus YOR316C, strain cot1, hits give low values",1
same,normalized growth,"locus YPL051W, strain arl3, hits give low values",0.922
same,normalized growth,"locus YPL055C, strain LGE1, hits give low values",0.896
same,normalized growth,"locus YPL078C, strain atp4, hits give low values",0.939
same,normalized growth,"locus YPL106C, strain sse1, hits give low values",0.94
same,normalized growth,"locus YPL240C, strain hsp82, hits give low values",0.993
same,normalized growth,"locus YPL241C, strain CIN2, hits give low values",0.99
same,normalized growth,"locus YPL256C, strain CLN2, hits give low values",1.02
same,normalized growth,"locus YPR119W, strain clb2, hits give low values",0.98
same,normalized growth,"locus YPR141C, strain kar3, hits give low values",0.992
same,normalized growth,"locus YPR163C, strain tif3, hits give low values",0.969
same,normalized growth,"locus YPR167C, strain met16, hits give low values",0.965
same,normalized growth,"strain wtn01, hits give low values",0.971
